Here are results for 99 molecules from PubChem BioAssay AID430 (Sanford-Burnham Center for Chemical Genomics, 2006).

SMILES strings stand for the structures. The whole screen tested about 63,000 compounds, of which about 1,100 (1.7%) were called active. Cut-off read from the data, not from the text of the source: active = cytotoxicity above about 50%; inactive = the rest. Shown is part of a subset that was picked to be rich in actives. Potency and affinity values are given separately.

This assay is described as follows: HPDE-C7 pancreatic duct cell viability loss – fluorescence, HTS (AID 430).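 Note: cells exposed to compound for 48 hours before viability readout; 0% = vehicle and 100% = reference cytotoxic drug.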 Conditions: HPDE-C7 pancreatic duct cells viability, at 10 µM, hits give high values.
As for `COC(=O)CSc1nnc(-c2ccccc2OC)o1`, the cytotoxicity was -25.6% (inactive).

On to `COc1ccc(C2=Nn3c(nnc3-c3ccccc3)SC2)cc1OC`, for which the cytotoxicity is 3.6% (inactive).

As for `Cc1cc(NC(=O)CSc2nnc3c(C)cc4c(C)ccc(C)c4n23)no1`, the cytotoxicity is 64.6% (active).

In the case of `CCOC(=O)C(C)Oc1cccc2c(=O)n(CC(=O)NCc3ccc4c(c3)OCO4)ccc12` (centres undefined), the cytotoxicity is 53% (active).

`Cc1cc(C)nc(NC(=O)NS(=O)(=O)N2CCCCCC2)n1`: the cytotoxicity is -13.1% (inactive).

For `Nc1c(S(=O)(=O)c2ccccc2)c2nc3ccccc3nc2n1/N=C/c1ccco1`, the cytotoxicity is 69% (active).

Turning to `CC(C)(C)c1cc(Br)ccc1OCC(=O)Nc1ncn[nH]1`, the cytotoxicity is 21.9% (inactive).

As to `C=C(C)COc1ccc(-c2nc(N)ncc2Oc2ccccc2OCC)c(O)c1`, the cytotoxicity was 7.3% (inactive).

Regarding `COc1ccc(S(=O)(=O)N2CCCC2C(=O)Nn2cnnc2)cc1` (centres undefined), the cytotoxicity was -10.2% (inactive).

Turning to `COc1cccc(CC(NC(C)=O)C(=O)NC2CCN(c3nc(C)cc(C)c3C#N)CC2)c1` (centres undefined), the cytotoxicity is 8.9% (inactive).

As for `CCCCn1c(NC(C)=O)c(C#N)c2nc3ccccc3nc21`, the cytotoxicity is -2.1% (inactive).

As to `CC(C)N1CC=C2C(C#N)=C(N)C(C#N)(C#N)C(c3ccccc3)C2C1` (centres undefined), the cytotoxicity was 12.8% (inactive).

For `O=C(C1CCC(Cn2c(=S)[nH]c3ccccc3c2=O)CC1)N1CCOCC1` (centres undefined), the cytotoxicity was -5.9% (inactive).

As to `CCS(=O)(=O)N1Cc2ccccc2CC1C(=O)Nc1nc2ccccc2[nH]1` (centres undefined), the cytotoxicity is 6.5% (inactive).

With `C=CCn1c(N)c(C(=O)Nc2ccccc2)c2nc3ccccc3nc21`, the cytotoxicity was 66.5% (active).

For `O=C(CC(SCCO)c1ccc(F)cc1)c1ccco1` (centres undefined), the cytotoxicity is 3.7% (inactive).

Take `COCCn1c(SCC(=O)N2CCCC2)nnc1-c1ccoc1C`: the cytotoxicity is 5.7% (inactive).

Take `CCCc1ccc(OCC(=O)O)cc1`: the cytotoxicity was 3% (inactive).

Turning to `CCOC(=O)c1[nH]c(C)c(C(=O)Nc2cc(Cl)ccc2C)c1C`, the cytotoxicity is 60.6% (active).

Consider `CCn1c2ccccc2c2cc(NC(=O)N3CCOCC3)ccc21`, for which the cytotoxicity was 6.2% (inactive).

With `Cc1c(NC(=O)C(C)OC(=O)CC2Sc3ccccc3NC2=O)c(=O)n(-c2ccccc2)n1C` (centres undefined), the cytotoxicity is -14.3% (inactive).

In the case of `O=C(NC1CCCCC1)C(c1ccc(F)cc1)N(Cc1ccco1)C(=O)Cn1nnc2ccccc21` (centres undefined), the cytotoxicity is -13.1% (inactive).

For `O=c1[nH]cnc2scc(-c3ccc(F)cc3)c12`, the cytotoxicity is -4.9% (inactive).

In the case of `CC(C)Cn1c(CN2CCN(c3ccccc3F)CC2)nc2c1c(=O)[nH]c(=O)n2C`, the cytotoxicity was -0.6% (inactive).

Turning to `CCCn1c(N)c(N(C)C)c(=O)n(CC(=O)Nc2ccc(OC(F)(F)F)cc2)c1=O`, the cytotoxicity was -2.7% (inactive).

In the case of `CCCSc1nc2c(cnn2-c2ccccc2)c(=O)[nH]1`, the cytotoxicity was -0.6% (inactive).

With `O=C(c1ccco1)c1nnn(Cc2ccccc2)c1-c1ccccc1`, the cytotoxicity is -7.7% (inactive).

As for `COC(=O)CCC(=O)Oc1ccc(OC(=O)CCC(=O)OC)cc1`, the cytotoxicity was 31.7% (inactive).

`Cc1ccc2c(c1)c1c3n2CCN(C(=O)CN2CCN(C)CC2)C3CCC1` (centres undefined): the cytotoxicity was 42.4% (inactive).

`CCc1c(C)sc(NC(=O)c2cccs2)c1C(=O)OC(C)C`: the cytotoxicity is 58.9% (active).

For `CCCC(=O)N1CCN(c2ccc(NC(=O)c3cc4ccccc4o3)cc2)CC1`, the cytotoxicity is -13.7% (inactive).

Turning to `CC(OC1=CC(=O)CCC1)C(=O)c1ccccc1` (centres undefined), the cytotoxicity is -4.7% (inactive).

As for `CC(C)CNC(=O)c1c(N)n(/N=C/c2ccccn2)c2nc3ccccc3nc12`, the cytotoxicity was 14.8% (inactive).

With `OCc1nn2c(c1Br)NC(c1ccccc1)CC2C(F)(F)F` (centres undefined), the cytotoxicity is -8.4% (inactive).

For the molecule `COc1ccc(-c2coc3c(CN4CCCCC4)c(O)c(CN4CCCCC4)c(O)c3c2=O)cc1`, the cytotoxicity is 53.1% (active).

Consider `COc1cccc(C2=CC(c3cccc(OC)c3OC)n3nnnc3N2)c1` (centres undefined), for which the cytotoxicity was 71.4% (active).

Consider `COc1ccccc1NC(=O)C1(C)Cc2ccccc2C(=O)O1` (centres undefined), for which the cytotoxicity was 10.1% (inactive).

Consider `CCCSc1nnc(NC(=O)c2sc3nc(-c4cccs4)ccc3c2N)s1`, for which the cytotoxicity is 41.2% (inactive).

`O=S(=O)(c1ccccc1)N1CCN(C2CCN(Cc3ccccc3)CC2)CC1`: the cytotoxicity was 22.9% (inactive).

As to `CCNc1sc(C(=O)c2cccs2)c(N)c1C#N`, the cytotoxicity was -12.7% (inactive).

As for `CCOC(=O)c1[nH]c2c(c1C)C(=O)CC(c1ccco1)C2` (centres undefined), the cytotoxicity was 70.2% (active).

For the molecule `O=S(=O)(NCCc1ccccn1)c1cccs1`, the cytotoxicity is -28.8% (inactive).

As to `CC(=O)Nc1ccc(S(=O)(=O)NCC(C)NS(=O)(=O)c2ccc(NC(C)=O)cc2)cc1` (centres undefined), the cytotoxicity was -20% (inactive).

`CCOC(=O)c1[nH]c2c(c1C)C(=O)CC(c1ccc(OC)c(OC)c1)C2` (centres undefined): the cytotoxicity is -13.8% (inactive).

For the molecule `Cc1nn(CCO)c2c1C(=O)CCC2`, the cytotoxicity is -9.1% (inactive).

As for `O=C(Nc1ccc(Cl)cc1)N1CCN(c2ccc3nnc(-c4ccc(F)cc4)n3n2)CC1`, the cytotoxicity was 69.6% (active).

For `COc1ccc(CCN2C(=NC(=O)CCC(=O)O)SC3CS(=O)(=O)CC32)cc1OC` (centres undefined), the cytotoxicity was -11% (inactive).

For `Fc1ccc(OCc2nc(-c3ccc(Br)o3)no2)c(F)c1`, the cytotoxicity is 6.5% (inactive).

As to `COc1cc(-c2ccc(NC(=O)CN3CCCCC3)c(OC)c2)ccc1NC(=O)CN1CCCCC1`, the cytotoxicity is -11.3% (inactive).

`CCc1nnc(NC(=O)CSc2nnc(-c3ccccc3OC)n2-c2ccccc2)s1`: the cytotoxicity was -8.7% (inactive).

On to `CCOC(=O)c1[nH]c(C)c(C(=O)N2CCN(c3cccc(Cl)c3)CC2)c1C`, for which the cytotoxicity is 13.5% (inactive).

`CCc1nnc(NC(=O)c2ccc(S(=O)(=O)N(CC)Cc3ccccc3)cc2)o1`: the cytotoxicity is 35.7% (inactive).

Turning to `C=CCN(CC=C)S(=O)(=O)c1ccc2nsnc2c1`, the cytotoxicity was -6.7% (inactive).

Consider `COc1ccc(O)c(-c2cc(-c3cccs3)[nH]n2)c1`, for which the cytotoxicity is 26.9% (inactive).

On to `COCC(C)NC(=O)CCS(=O)(=O)c1nc(-c2ccc(OC)cc2)cc(C(F)(F)F)n1` (centres undefined), for which the cytotoxicity is 66.1% (active).

Consider `Cc1cc(N2C(=O)C3C4C=CC(C4)C3C2=O)no1` (centres undefined), for which the cytotoxicity was -1% (inactive).

Turning to `Cc1ccc(C(=O)NCc2ccc3c(c2)OCO3)cc1S(=O)(=O)N1CCOCC1`, the cytotoxicity was -5.3% (inactive).

In the case of `CCC(c1nnnn1Cc1ccccc1)N(Cc1ccco1)Cc1cc2cc(OC)ccc2[nH]c1=O` (centres undefined), the cytotoxicity was 18% (inactive).

Take `O=C(NC1CCCCC1)c1ccc(CS(=O)(=O)Cc2ccccc2F)o1`: the cytotoxicity is -6.3% (inactive).

In the case of `O=C1c2ccccc2CCC1C(O)c1ccccn1` (centres undefined), the cytotoxicity is -15% (inactive).

Take `O=C(Nc1cccnc1)c1ccc(Cl)c(S(=O)(=O)N2CCCCCC2)c1`: the cytotoxicity was 12.4% (inactive).

`COc1cccc(C2=CC(c3cc(OC)ccc3OC)n3nnnc3N2)c1` (centres undefined): the cytotoxicity is 70.3% (active).

Regarding `CN1CCN(C(CNS(=O)(=O)c2ccc(Cl)cc2)c2cccnc2)CC1` (centres undefined), the cytotoxicity is 2.1% (inactive).

With `Cc1cc(C(=O)N2CCN(c3cccc(Cl)c3)CC2)c(C)o1`, the cytotoxicity was 53.3% (active).

On to `COc1ccccc1-n1cnc2cc(NCc3ccco3)ccc21`, for which the cytotoxicity is 63.6% (active).

For `CC(=O)C1=C(C)NC(SCC(=O)c2ccccc2)=C(C#N)C1CC(C)C` (centres undefined), the cytotoxicity is 8.5% (inactive).

On to `COc1ccc(OC)c(NC(=O)c2nnn(Cc3ccc(Br)cc3F)c2N)c1`, for which the cytotoxicity is 18.8% (inactive).

With `Cc1nn(C(C)(C)C)c(OC(=O)c2ccc3c(c2)OCO3)c1S(=O)(=O)c1ccccc1`, the cytotoxicity was 60.9% (active).

As for `Cc1ccc(C2(C(F)(F)F)NC(=O)N3CCCN=C3S2)cc1` (centres undefined), the cytotoxicity was -18.8% (inactive).

Consider `Cc1[nH]c(=O)[nH]c(=O)c1NC(=O)CSc1ncccc1-c1nc2ccccc2[nH]1`, for which the cytotoxicity is 3% (inactive).

Consider `CC(=O)c1cc2c(cc1NC(=O)C1CC=CCC1C(=O)O)OCO2` (centres undefined), for which the cytotoxicity is -5.7% (inactive).

`C=CCn1c(N)c(C(=O)OC(C)(C)C)c2nc3ccccc3nc21`: the cytotoxicity was 8.7% (inactive).

With `CC1CN(c2nc3ccccc3nc2C(C#N)C(=O)OC2CCCCC2)CC(C)O1` (centres undefined), the cytotoxicity was -26.1% (inactive).

`O=S(=O)(c1ccc2c(c1)nc1n2CCC1)N1CCOCC1`: the cytotoxicity is 30.9% (inactive).

For the molecule `COCc1cc(C)nc(SCC(=O)NCc2ccco2)c1C#N`, the cytotoxicity is 1.9% (inactive).

With `Cc1ccc(NC(=O)N2CCCC2C(=O)NCCc2ccccc2)cc1` (centres undefined), the cytotoxicity is -9.2% (inactive).

Take `COc1ccc(-c2[nH]c(-c3cccc(OC)c3)nc2SCC(=O)NCc2ccco2)cc1`: the cytotoxicity was 51.3% (active).

Consider `CCOC(=O)N1CCN(CC(=O)Nc2c(C(=O)OC)[nH]c3cccc(Cl)c23)CC1`, for which the cytotoxicity is -17.3% (inactive).

Turning to `O=C(CN1C(=O)C2C3C=CC(C3)C2C1=O)NCCN1CCCc2ccccc21` (centres undefined), the cytotoxicity is -7.4% (inactive).

As to `CC(C)NC(=O)c1cnc(N2CCN(c3ccccn3)CC2)c2ccccc12`, the cytotoxicity is -9.4% (inactive).

Turning to `CCOC(=O)C1=C(C)NC2=C(C(=O)CCC2)C1c1ccc(N(C)C)cc1` (centres undefined), the cytotoxicity is 1.2% (inactive).

For the molecule `CCN(CC)S(=O)(=O)c1ccc(-c2nnc(SCC(=O)c3ccc(OC)cc3)o2)cc1`, the cytotoxicity was -7.3% (inactive).

For `COC(=O)C1=C(C)N(CC2CCCO2)C(=O)C1` (centres undefined), the cytotoxicity was 6% (inactive).

Turning to `CCn1c(C)c(C(C)=O)c(N2CCCCC2)nc1=S`, the cytotoxicity was -8.3% (inactive).

Turning to `CCC(NC(C)C)C(O)c1ccc(O)c(O)c1` (centres undefined), the cytotoxicity was 15.3% (inactive).

As to `Cn1nnnc1Sc1ncnc2scc(-c3ccccc3)c12`, the cytotoxicity was 2.6% (inactive).

For the molecule `CCN(c1cccc(C(F)(F)F)c1)S(=O)(=O)c1ccc2c(c1)CCN2C(C)=O`, the cytotoxicity was 59.5% (active).

`Cc1cccc(-c2nnc(-c3ccccc3)o2)c1`: the cytotoxicity is -3.9% (inactive).

For `CCOC(=O)c1c(CN2CCCCC2C)oc2ccc(OC)cc12` (centres undefined), the cytotoxicity is 3.6% (inactive).

As to `O=C1COc2ccc3ccccc3c2CN1`, the cytotoxicity is -6.8% (inactive).

For the molecule `CSc1nc(SCC(=O)NCc2ccco2)c2c3c(sc2n1)COC(C)(C)C3`, the cytotoxicity is 51% (active).

For the molecule `CCOc1ccccc1NC(=O)CSc1nnc(CNC(=O)c2ccco2)o1`, the cytotoxicity is 6.4% (inactive).

With `CCCCN(Cc1ccccc1)C(=O)C1CCCN(S(=O)(=O)c2cnc[nH]2)C1` (centres undefined), the cytotoxicity was 6% (inactive).

With `CCN(CC)C(=O)CSc1ncnc2c1nnn2-c1ccc(OC)cc1`, the cytotoxicity was -17.1% (inactive).

With `c1ccc(-n2nnnc2Oc2ccc(-c3nnco3)cc2)cc1`, the cytotoxicity was -4.8% (inactive).

Turning to `CCCNC(=O)c1[nH]c(C)c(C(C)=O)c1C`, the cytotoxicity was 2% (inactive).

`CCOc1cc(C(=O)Nc2nnc(C)s2)cc(OCC)c1OCC`: the cytotoxicity was -7.4% (inactive).

Consider `O=C(O)c1cc(Cl)ccc1NC(=O)C1CCCO1` (centres undefined), for which the cytotoxicity is -8.9% (inactive).

Take `CC(C)=C(C#N)c1nc2ccccc2s1`: the cytotoxicity was -8.8% (inactive).
